Test results from publication PMC7819943, “Rice protein-binding microarrays: a tool to detect cis-acting elements near promoter regions in rice”.
Over roughly 35,000 sequences, “fluorescence intensity (a.u.)” has its median near 10,000; the highest 2% begin near 52,000. The sample as a whole holds a higher share of the highest values than the screen did.

target: T1, OsWOX13 (Oryza sativa, UniProt Q5QMM3 1-267); experiment: protein-binding microarray (RPBM); PBS, 2% BSA, 51.3 ng/ul salmon testes DNA, 50 uM zinc acetate, 200 nM TF, 25 C, 1 h; high values mean tight binding; details: protein: recombinant; tags: N-terminal polyhistidine and DsRed monomer fusion (pET32a); label: CyDye5-dUTP incorporated in the synthesized complementary strand; 3' TTTTT single-stranded linker to array surface; dsDNA, one strand shown
T1 sequence: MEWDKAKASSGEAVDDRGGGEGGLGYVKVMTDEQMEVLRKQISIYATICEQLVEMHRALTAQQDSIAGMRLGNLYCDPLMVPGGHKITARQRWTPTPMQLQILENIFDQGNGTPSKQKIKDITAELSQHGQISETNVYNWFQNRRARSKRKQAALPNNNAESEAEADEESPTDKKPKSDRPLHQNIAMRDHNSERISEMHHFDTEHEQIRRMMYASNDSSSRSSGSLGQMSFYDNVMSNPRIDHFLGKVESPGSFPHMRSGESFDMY
Method in brief: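 Binding signal here means per-feature fluorescence intensity in arbitrary units. The values were read on an Axon 4000B scanner after a custom Agilent array, double-stranded by primer extension with Cy5-dUTP, was incubated with 200 nM protein at 25 °C for 1 h in PBS with 2% BSA, salmon testes DNA and 50 µM zinc acetate, then washed. The proteins were transcription factors with an N-terminal polyhistidine tag and DsRed, expressed in E. coli BL21-CodonPlus and purified on Ni–NTA.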

Row | Sequence | binding signal
1 | GATAAGTAAATTAATTGGAAGAAAGAAATCAGTGGGGAGGCGGAGTCACCTAGTGCAG | 13500 fluorescence intensity (a.u.)
2 | ATAAATTTTATAAACTTGACTGCCTCTGGTTGTATATGCACGGAGTCACCTAGTGCAG | 23900 fluorescence intensity (a.u.)
3 | ATTAAATAATTTCTTTGATAAAATTGTTTTGCAGGCATATCGGAGTCACCTAGTGCAG | 22300 fluorescence intensity (a.u.)
4 | CATGATTGAAACATTACTTGATGGCTTCTGGTCCTACCCACGGAGTCACCTAGTGCAG | 53900 fluorescence intensity (a.u.)
5 | ATGGGAGGTGAGATTGGGATTGGGAAATAAATGAATGGCTCGGAGTCACCTAGTGCAG | 5250 fluorescence intensity (a.u.)
6 | AGTGATTATAATATTGTTCACAAATTTACAAACCTCTCATCGGAGTCACCTAGTGCAG | 36700 fluorescence intensity (a.u.)
7 | TTAATTGATTGAATCACATCCTTCCGGATTGTTTTGATCCCGGAGTCACCTAGTGCAG | 40800 fluorescence intensity (a.u.)
8 | GTCAAATTTATGGCATTGATAGAGTTTTAGTAGGGGTGTTCGGAGTCACCTAGTGCAG | 21000 fluorescence intensity (a.u.)
9 | GTATTAATCACATTTCATTTCAACTTTTGATTCTGATATGCGGAGTCACCTAGTGCAG | 5200 fluorescence intensity (a.u.)
10 | CTTGTATGTTTGTGGATTGATATATTATATATTGATATATCGGAGTCACCTAGTGCAG | 6720 fluorescence intensity (a.u.)
11 | TTCAATTGATATAGACACAGATCTATGTGATTCACTGACACGGAGTCACCTAGTGCAG | 21700 fluorescence intensity (a.u.)
12 | TTCGATTGATTGATAGTTGATTGTGTGTTTACAATTGAACCGGAGTCACCTAGTGCAG | 52600 fluorescence intensity (a.u.)
13 | TTGATCTGATTAATTAACTGATCAGACGGGTCGACGGGACCGGAGTCACCTAGTGCAG | 55700 fluorescence intensity (a.u.)
14 | GTTGATTAGCATATATTATTGGTTGCATGTTAGGCTTCCACGGAGTCACCTAGTGCAG | 54700 fluorescence intensity (a.u.)
15 | AATTAATTATCATCATTACCGCAAATTCTCAAAAGTCAGGCGGAGTCACCTAGTGCAG | 41200 fluorescence intensity (a.u.)
16 | CTAATAACAAAACAAATTACAGATTTCGCCTGTAATATGCCGGAGTCACCTAGTGCAG | 9460 fluorescence intensity (a.u.)
17 | CTTTAATTAATTTAACTGCCATTATTATGTACTTTCAGAGCGGAGTCACCTAGTGCAG | 63200 fluorescence intensity (a.u.)
18 | CCTGATTTCCTCCTTTCAGTGAAGTGTTAAACCCTAGCTACGGAGTCACCTAGTGCAG | 21500 fluorescence intensity (a.u.)
19 | TTCACGCTTGATTGGGCTGGGATTAAGGCCCATTTATACACGGAGTCACCTAGTGCAG | 23500 fluorescence intensity (a.u.)
20 | ACAACCAACTGATTGAAGACGTCCACGTGCTTCCTAAGATCGGAGTCACCTAGTGCAG | 35200 fluorescence intensity (a.u.)
21 | TGATGTTTCATCACTAATTTGTATTTGATAACCTGCATATCGGAGTCACCTAGTGCAG | 5260 fluorescence intensity (a.u.)
22 | AATATACTTAATTACCTCTATTAGTTAATATACTTAACACCGGAGTCACCTAGTGCAG | 12000 fluorescence intensity (a.u.)

Row | Sequence | binding signal
23 | CCGCTGTAGCTGATTGCCAGTGTCAGATCAAGCTGTGAATCGGAGTCACCTAGTGCAG | 9800 fluorescence intensity (a.u.)
24 | AGGATCAAAATTGCATGATTTTGTATAGTTTAGGGATGAACGGAGTCACCTAGTGCAG | 3210 fluorescence intensity (a.u.)
25 | TTATAATTAGTATTTTCATTGTTGTTAGATGATAAAACATCGGAGTCACCTAGTGCAG | 17500 fluorescence intensity (a.u.)
26 | GTAATTGCGGCCCATTAACCTAAATGGGCCGATCGAGTGGCGGAGTCACCTAGTGCAG | 4580 fluorescence intensity (a.u.)
27 | CCAAATTACAACAAATATAATTTTACTTAATCCAAAGTAACGGAGTCACCTAGTGCAG | 8310 fluorescence intensity (a.u.)
28 | ACTATATAATTAAAATAGATTTCACCCGTTGCAACGCACGCGGAGTCACCTAGTGCAG | 13300 fluorescence intensity (a.u.)
29 | CGAATTAACTAGATCATATTACTCTTTCATGCAATAAACACGGAGTCACCTAGTGCAG | 4320 fluorescence intensity (a.u.)
30 | CCAAAATTTGATAGAATCTATTCCGAAGCGTCCAATGTTTCGGAGTCACCTAGTGCAG | 33400 fluorescence intensity (a.u.)
31 | TCCACAGATTGAGGAATCCGAGCAACAAATATCCTAGTAGCGGAGTCACCTAGTGCAG | 11900 fluorescence intensity (a.u.)
32 | TGTTGGTTAAGTAATTAATTAAGTCTTGGCTATTGGCGATCGGAGTCACCTAGTGCAG | 13500 fluorescence intensity (a.u.)
33 | ATGGATATAAATTGATGAGTACAGTCCTGAGAACTGCAAGCGGAGTCACCTAGTGCAG | 32600 fluorescence intensity (a.u.)
34 | ATTTAATGTACAATCATGCTTTTCCGTACTAAATTTTGTTCGGAGTCACCTAGTGCAG | 14800 fluorescence intensity (a.u.)
35 | TGTCACAGGTAAATCACTGCAATTAGCGAGTCATGGCTCACGGAGTCACCTAGTGCAG | 8530 fluorescence intensity (a.u.)
36 | TTTTAAATTTAAAATAATTAAAACTCAATTAATAATTTGTCGGAGTCACCTAGTGCAG | 31300 fluorescence intensity (a.u.)
37 | TGATTAAATTGCTTTAACTTTTATTTAATTTGTAGAAAATCGGAGTCACCTAGTGCAG | 22500 fluorescence intensity (a.u.)
38 | TATAACTAAAATTATATTTGTAAGTTTAGTTGATATGACACGGAGTCACCTAGTGCAG | 6390 fluorescence intensity (a.u.)
39 | TGAGTAAATGTGTTGTTGTTAATTGCTATATGTACAGTTGCGGAGTCACCTAGTGCAG | 5280 fluorescence intensity (a.u.)
40 | TAGTGATTTGAAAATACGGGTGCAAACAATGGAGCAACAACGGAGTCACCTAGTGCAG | 3560 fluorescence intensity (a.u.)
41 | GGAAATTTAACTATTTGCCACTTTTAGGTTTATCAATTATCGGAGTCACCTAGTGCAG | 4880 fluorescence intensity (a.u.)
42 | CTGGTTCTTGATTATTATTAGGATTAGTTTGTTCCTTTGTCGGAGTCACCTAGTGCAG | 16900 fluorescence intensity (a.u.)
43 | TAAAACTTAATTAATTATACGTTAATATTACCTCGTTTTGCGGAGTCACCTAGTGCAG | 53900 fluorescence intensity (a.u.)
